According to PubChem BioAssay (NCATS):
Results filed as inconclusive are left out. Active and inactive are the calls of the source. Calls come from the whole dose curve; as a rule, active = well fitted curve in the direction sought with a large enough effect; inconclusive = small, poorly fitted or top-dose-only effect, or another doubt; inactive = no such curve, though single readings can be large; an effect the other way counts as inactive or inconclusive.

How the values were obtained:
[1] = Cell Viability - SH-SY5Y (AID 544); settings: SH-SY5Y neuroblastoma cell viability; viability change, negative = cytotoxic: at 92.2 µM (top of the series);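 note: cells exposed to compound for 40 hours; nearly all actives have a fitted effect of over 55% in size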
How it was run: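 Quantitative HTS in SH-SY5Y neuroblastoma cells, 40 hr treatment at 37 °C, ATP content by luciferase luminescence; AC50 from Hill fits.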

[2] = Cell Viability - Renal Proximal Tubule (AID 545);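 note: cells exposed to compound for 40 hours; nearly all actives have a fitted effect of over 40% in size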
How it was run: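 Viability taken as intracellular ATP (CellTiter-Glo luminescence) after 40 hr, 37 °C compound treatment of primary proximal tubule cells from rat kidney, 1000 cells/well; Hill-equation fits of qHTS concentration-response data gave AC50.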

[3] = Cell Viability - Mesenchymal (AID 546);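 note: cells exposed to compound for 40 hours before reading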
How it was run: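 CellTiter-Glo luminescence (intracellular ATP, 20 min room temperature) after 40 hr compound exposure at 37 °C of 1000 glomerulus-derived human kidney mesenchymal cells/well; AC50 values obtained by fitting qHTS concentration-response data to the Hill equation.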

[4] = Cellular Toxicity (caspase-3) HepG2 (AID 654);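 note: cells exposed to compound for 16 hours before reading; 0% = DMSO alone and 100% = caspase signal from 100 µM tamoxifen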
How it was run: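 Concentration-response AC50 values reflect caspase-3/7 induction in HepG2 cells after 16 hours of compound exposure, quantified by luminescence from liberated aminoluciferin and referenced to 100 uM tamoxifen as full stimulation.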

[5] = Cellular Toxicity (caspase-3) Jurkat (AID 655); settings: Jurkat caspase-3 activation, luminescence; caspase-3 activation: at 92.2 µM (top of the series), DMSO = 0%, tamoxifen = 100%;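 note: cells exposed to compound for 16 h at 37 °C before reading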
How it was run: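 Luminescent Caspase-Glo 3/7 read-out (20 min, room temperature) after 16 h compound treatment at 37 C of 5000 Jurkat cells per well. AC50 derived by Hill-equation fitting, scaled between DMSO basal and 100 uM tamoxifen stimulation.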

[6] = Cellular Toxicity (caspase-3) HUV-EC-C (AID 656)
How it was run: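 Luminescent Caspase-Glo 3/7 readout after 16 h, 37 °C compound exposure of HUV-EC-C endothelial cells, 1000 per well, complete medium. AC50 derived by Hill fitting, with DMSO as baseline and 100 uM tamoxifen as full activation.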

[7] = Cellular Toxicity (caspase-3) SHSY5Y (AID 657)
How it was run: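 Luminescent Caspase-Glo 3/7 read-out, 1 hr room temperature, follows 16 hours of compound treatment of SH-SY5Y cells at 37 °C. Normalization: DMSO basal, 10 uM staurosporine as 100%; AC50 values from Hill-equation concentration-response fits.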

[8] = Cellular Toxicity (caspase-3) BJ (AID 658);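 note: 0% = DMSO basal and 100% = 10 µM staurosporine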
How it was run: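 Caspase-Glo 3/7 luminescence, read 1 hr after reagent at room temperature, in normal BJ fibroblasts exposed 16 hours at 37 °C. AC50 values from Hill-equation concentration-response, scaled between DMSO basal and 10 uM staurosporine as 100%.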

[9] = Cellular Toxicity (caspase-3) MRC-5 (AID 659);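 note: 0% = DMSO basal and 100% = 10 µM staurosporine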
How it was run: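 Luminescent Caspase-Glo 3/7 read-out (1 h, room temperature) after a 16 h, 37 °C compound exposure of MRC-5 lung fibroblasts at 1500 cells/well. Concentration-response AC50 from Hill equation; 0% DMSO, 100% 10 uM staurosporine.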

[10] = Cellular Toxicity (caspase-3) Mesangial (AID 660); settings: mesangial cells, normalized: DMSO 0%, 100 µM tamoxifen 100%; at 91.7 µM (top of the series);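 note: combined caspase 3 and 7 activity read by Caspase-Glo luminescence; cells exposed to compound for 16 h before the caspase read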
How it was run: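 AC50 values come from Hill-equation fits of caspase 3/7 activation, measured as Caspase-Glo luminescence in human glomerular mesangial cells exposed to compound for 16 h at 37 °C; 100% set by 100 uM tamoxifen.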

[11] = Cellular Toxicity (caspase-3) SK-N-SH (AID 661);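 note: 0% = DMSO basal and 100% = 10 µM staurosporine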
How it was run: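 Apoptosis readout in SK-N-SH neuroblastoma: Caspase-Glo 3/7 luminescence following 16 hr treatment in complete culture medium. Normalization used DMSO and 10 uM staurosporine controls.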

[12] = Cellular Toxicity (caspase-3) H-4-II-E (AID 663); settings: H-4-II-E rat hepatoma, scaled: DMSO 0%, 100 µM tamoxifen 100%; at 92.2 µM (top of the series);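 note: cells exposed to compound for 16 hr before readout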
How it was run: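 Caspase 3/7 activation measured by luminescent aminoluciferin substrate cleavage after 16 hr compound treatment of H-4-II-E cells in complete medium. Increase normalized between DMSO (basal) and 100 uM tamoxifen (100%); Hill-equation AC50 from concentration-response.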

[13] = Cellular Toxicity (caspase-3) Hek293 (AID 664); settings: HEK293 caspase-3 activation, DMSO = 0%, 100 µM tamoxifen = 100%; at 92.2 µM (top of the series);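 note: cells exposed to compound for 16 h at 37 °C before readout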
How it was run: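 Apoptosis readout: Caspase-Glo 3/7 signal in human HEK293 cells following 16-hour compound incubation. Responses scaled between DMSO baseline and 100 uM tamoxifen.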

[14] = Cellular Toxicity (caspase-3) N2a (AID 665);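 note: compound exposure lasted 16 h at 37 °C before readout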
How it was run: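 Concentration-response qHTS: compound-induced caspase-3/7 luminescence in N2a cells (16 h, 37 °C), relative to DMSO and 10 uM staurosporine controls; AC50 obtained using the standard Hill equation.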

[15] = Cellular Toxicity (caspase-3) NIH 3T3 (AID 666);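 note: 0% = DMSO basal and 100% = 100 µM tamoxifen stimulation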
How it was run: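 Activity: caspase-3/7 induction, NIH 3T3 cells, 16 hr treatment at 37°C, luminescent Caspase-Glo detection; AC50 via Hill equation.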

[16] = Cellular Toxicity (caspase-3) Renal Proximal Tubule (AID 667); settings: Potency: caspase-3 activation;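 note: cells exposed to compound for 16 hours at 37 °C before detection; 0% = DMSO basal and 100% = 10 µM staurosporine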
How it was run: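 Caspase 3/7 activation measured by luminescent aminoluciferin release in primary rat proximal tubule cells after 16 hr compound exposure at 37 °C. AC50 from Hill-fitted concentration-response, scaled between DMSO and 10 uM staurosporine.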

[17] = biological target: Cytochrome P450 3A4 (Homo sapiens) (UniProt P08684); test: qHTS Assay for Inhibitors and Substrates of Cytochrome P450 3A4 (AID 884); note: % is set by controls: 0 for no effect and ±100 for the full control effect; nearly all actives have a fitted effect of over 50% in size
How it was run: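 Luminescent readout of luciferin produced by CYP3A4 (20 nM) dealkylation of Luciferin-PPXE, 25 uM (its KM). NADPH-driven reaction ran 60 min at RT after 10 min compound preincubation; data scaled to 57 uM ketoconazole as 100% inhibition.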

[18] = Cell Viability - LYMP2-001 (AID 921);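 note: 0% = DMSO only and full inhibition = tetraoctylammonium bromide control wells; nearly all actives have a fitted effect of over 70% in size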
How it was run: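 Cellular ATP loss read by luciferase luminescence after 24 h compound exposure at 37 C in complete medium. LYMP2-001 lymphoblastoid cells, 2500/well; qHTS concentration-response data fitted with Hill equation for AC50.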

[19] = biological target: Cytochrome P450 3A4 (Homo sapiens) (UniProt P08684); test: qHTS Assay for Activators of Cytochrome P450 3A4 (AID 885); note: nearly all actives have a fitted effect of over 65% in size
How it was run: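 Using 20nM recombinant human CYP3A4 in potassium phosphate (200mM), substrate Luciferin-PPXE at 25uM, luminescent luciferin detection followed a 60-min RT NADPH reaction; data scaled to 57 uM ketoconazole.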

Sequence of Cytochrome P450 3A4 (Homo sapiens) (P08684 whole entry, looked up): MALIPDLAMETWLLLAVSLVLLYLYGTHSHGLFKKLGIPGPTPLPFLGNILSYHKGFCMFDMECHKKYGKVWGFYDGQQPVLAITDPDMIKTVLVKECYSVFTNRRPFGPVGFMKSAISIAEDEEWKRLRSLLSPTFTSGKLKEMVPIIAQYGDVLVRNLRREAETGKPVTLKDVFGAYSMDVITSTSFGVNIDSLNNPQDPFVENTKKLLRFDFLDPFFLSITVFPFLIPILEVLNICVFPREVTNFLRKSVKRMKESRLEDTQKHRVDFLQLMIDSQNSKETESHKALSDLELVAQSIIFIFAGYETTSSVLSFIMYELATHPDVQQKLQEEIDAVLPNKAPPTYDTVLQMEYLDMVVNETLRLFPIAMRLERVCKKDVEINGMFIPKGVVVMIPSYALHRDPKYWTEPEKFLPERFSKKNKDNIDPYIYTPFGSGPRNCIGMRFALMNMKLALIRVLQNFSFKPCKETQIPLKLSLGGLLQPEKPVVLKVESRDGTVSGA

Cc1cc(C)cc([N+](=O)[O-])c1
inactive: Potency [1] | Potency [2] | Potency [3] | Potency [4] | caspase-3 activation [5] -1.49% | outcome [6] | outcome [7] | outcome [8] | outcome [9] | caspase-3 activation [10] -0.822% | outcome [11] | caspase-3 activation [12] 0.227% | caspase-3 activation [13] 0.15% | outcome [14] | outcome [15] | Potency [16] | Potency [17] | Potency [18]

O=[N+]([O-])c1ccc2nc[nH]c2c1
inactive: Potency [1] | Potency [2] | Potency [3] | Potency [4] | outcome [6] | outcome [7] | outcome [9] | caspase-3 activation [10] 0.38% | outcome [11] | caspase-3 activation [12] 2.59% | caspase-3 activation [13] 0.287% | outcome [14] | outcome [15] | Potency [16] | outcome [19] | Potency [18]

BrC(Br)C(Br)Br
inactive: Potency [1] | Potency [2] | Potency [3] | Potency [4] | caspase-3 activation [5] 0.993% | outcome [6] | outcome [7] | outcome [8] | outcome [9] | outcome [11] | caspase-3 activation [12] 0.661% | caspase-3 activation [13] -0.575% | outcome [14] | outcome [15] | Potency [16] | Potency [18]

CCCCCCCN
inactive: Potency [1] | Potency [2] | Potency [3] | Potency [4] | caspase-3 activation [5] -1.01% | outcome [6] | outcome [7] | outcome [8] | outcome [9] | outcome [11] | caspase-3 activation [12] 2.21% | caspase-3 activation [13] -0.824% | outcome [14] | outcome [15] | Potency [16] | Potency [17] | Potency [18]

C=C(C)C(=O)OCC(C)O (centres undefined)
inactive: Potency [1] | Potency [2] | Potency [3] | Potency [4] | caspase-3 activation [5] 1.29% | outcome [6] | outcome [7] | outcome [8] | outcome [9] | caspase-3 activation [10] 0.397% | outcome [11] | caspase-3 activation [12] 0.102% | caspase-3 activation [13] -1.45% | outcome [14] | outcome [15] | Potency [16] | Potency [17] | Potency [18]

Nc1cccc(C(F)(F)F)c1
inactive: Potency [1] | Potency [2] | Potency [4] | caspase-3 activation [5] -0.253% | outcome [6] | outcome [7] | outcome [8] | outcome [9] | caspase-3 activation [10] 2.31% | outcome [11] | caspase-3 activation [12] -0.107% | caspase-3 activation [13] 2.75% | outcome [14] | outcome [15] | Potency [16] | Potency [17] | Potency [18]

c1ccc2n[nH]nc2c1
inactive: Potency [1] | Potency [2] | Potency [3] | Potency [4] | caspase-3 activation [5] 1.47% | outcome [6] | outcome [7] | outcome [8] | outcome [9] | caspase-3 activation [10] 0.6% | outcome [11] | caspase-3 activation [12] -0.743% | caspase-3 activation [13] 1.96% | outcome [14] | outcome [15] | Potency [16] | Potency [17] | Potency [18]

CN(C)c1cccc(O)c1
inactive: Potency [1] | Potency [2] | Potency [3] | Potency [4] | caspase-3 activation [5] -0.572% | outcome [6] | outcome [7] | outcome [8] | outcome [9] | caspase-3 activation [10] 1.93% | outcome [11] | caspase-3 activation [12] 2.04% | caspase-3 activation [13] 0.706% | outcome [14] | outcome [15] | Potency [16] | Potency [17] | Potency [18]

Cc1cccc(C)c1O
inactive: Potency [2] | Potency [4] | caspase-3 activation [5] -0.87% | outcome [7] | outcome [8] | outcome [9] | caspase-3 activation [10] -0.0557% | outcome [11] | caspase-3 activation [12] -0.375% | caspase-3 activation [13] -3.44% | outcome [14] | outcome [15] | Potency [16] | Potency [17] | Potency [18]

CCCCCCC(=O)O
inactive: Potency [1] | Potency [2] | Potency [3] | Potency [4] | outcome [6] | outcome [7] | outcome [8] | caspase-3 activation [10] -0.964% | caspase-3 activation [12] 0.492% | caspase-3 activation [13] 0.189% | outcome [14] | outcome [15] | Potency [16] | Potency [17] | Potency [18]

O=C(O)c1cccc(Cl)c1Cl
inactive: Potency [1] | Potency [2] | Potency [3] | Potency [4] | caspase-3 activation [5] 0.107% | outcome [6] | outcome [7] | outcome [8] | caspase-3 activation [10] 0.259% | outcome [11] | caspase-3 activation [12] -0.64% | caspase-3 activation [13] -1.27% | outcome [14] | outcome [15] | Potency [16] | Potency [17] | Potency [18]

COc1cccc2sc(N)nc12
inactive: Potency [2] | Potency [3] | Potency [4] | caspase-3 activation [5] -0.447% | outcome [6] | outcome [7] | caspase-3 activation [10] 1.13% | outcome [11] | caspase-3 activation [12] 0.718% | caspase-3 activation [13] -1.25% | outcome [14] | outcome [15] | Potency [16] | outcome [19] | Potency [18]

CCNc1ccccc1
inactive: Potency [2] | Potency [3] | Potency [4] | caspase-3 activation [5] 0.137% | outcome [6] | outcome [7] | outcome [8] | outcome [9] | caspase-3 activation [10] -0.0326% | outcome [11] | caspase-3 activation [12] -0.349% | caspase-3 activation [13] -0.687% | outcome [14] | outcome [15] | Potency [16] | Potency [18]

CCCCC(CC)COCC1CO1 (centres undefined)
inactive: Potency [1] | Potency [2] | Potency [3] | Potency [4] | caspase-3 activation [5] -3.18% | outcome [6] | outcome [7] | outcome [8] | caspase-3 activation [10] -0.684% | outcome [11] | caspase-3 activation [12] -0.156% | caspase-3 activation [13] -2.33% | outcome [14] | outcome [15] | Potency [16] | Potency [17] | Potency [18]

C=Cc1ccc(C=C)cc1
inactive: Potency [1] | Potency [2] | Potency [3] | Potency [4] | caspase-3 activation [5] -0.456% | outcome [6] | outcome [7] | outcome [8] | outcome [9] | caspase-3 activation [10] -0.657% | outcome [11] | caspase-3 activation [12] -0.942% | caspase-3 activation [13] 0.511% | outcome [14] | outcome [15] | Potency [16] | Potency [17] | Potency [18]

CCCCCCCCC/C=C/CC1CC(=O)OC1=O (centres undefined)
inactive: Potency [1] | Potency [2] | Potency [3] | Potency [4] | caspase-3 activation [5] 1.29% | outcome [6] | outcome [7] | outcome [8] | outcome [9] | caspase-3 activation [10] 0.816% | outcome [11] | caspase-3 activation [12] 1.69% | caspase-3 activation [13] 5.74% | outcome [14] | outcome [15] | Potency [16] | Potency [17] | Potency [18]
